The target of test [1] is T1, Inhibitor of nuclear factor kappa-B kinase subunit epsilon (Homo sapiens) (UniProt Q14164).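 Also: reported values are averaged percent inhibition figures against human IKKε.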
T1 sequence (whole entry): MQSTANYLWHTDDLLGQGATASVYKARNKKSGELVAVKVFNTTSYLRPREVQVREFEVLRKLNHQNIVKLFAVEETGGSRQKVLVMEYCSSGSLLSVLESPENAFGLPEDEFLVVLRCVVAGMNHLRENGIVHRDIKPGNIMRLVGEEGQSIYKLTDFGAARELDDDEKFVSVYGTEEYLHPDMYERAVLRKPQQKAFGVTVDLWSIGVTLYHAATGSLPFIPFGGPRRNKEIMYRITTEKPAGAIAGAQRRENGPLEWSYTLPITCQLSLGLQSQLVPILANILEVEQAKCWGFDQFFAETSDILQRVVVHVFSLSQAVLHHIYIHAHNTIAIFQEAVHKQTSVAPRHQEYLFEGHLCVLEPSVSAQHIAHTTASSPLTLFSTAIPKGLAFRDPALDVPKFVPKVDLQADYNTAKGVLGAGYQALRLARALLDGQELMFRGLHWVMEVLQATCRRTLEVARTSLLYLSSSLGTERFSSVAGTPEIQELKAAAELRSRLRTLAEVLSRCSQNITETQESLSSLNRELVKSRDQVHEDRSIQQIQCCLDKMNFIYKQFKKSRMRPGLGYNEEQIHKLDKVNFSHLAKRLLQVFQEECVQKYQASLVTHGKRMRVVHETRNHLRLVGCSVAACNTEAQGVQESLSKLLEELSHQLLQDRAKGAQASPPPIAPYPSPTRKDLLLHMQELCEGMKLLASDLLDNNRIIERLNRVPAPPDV
The conditions noted are these: at 1 µM.

For test [2], the target named is T2, Serine/threonine-protein kinase Nek1 (Homo sapiens) (UniProt Q96PY6).
T2 sequence (whole entry): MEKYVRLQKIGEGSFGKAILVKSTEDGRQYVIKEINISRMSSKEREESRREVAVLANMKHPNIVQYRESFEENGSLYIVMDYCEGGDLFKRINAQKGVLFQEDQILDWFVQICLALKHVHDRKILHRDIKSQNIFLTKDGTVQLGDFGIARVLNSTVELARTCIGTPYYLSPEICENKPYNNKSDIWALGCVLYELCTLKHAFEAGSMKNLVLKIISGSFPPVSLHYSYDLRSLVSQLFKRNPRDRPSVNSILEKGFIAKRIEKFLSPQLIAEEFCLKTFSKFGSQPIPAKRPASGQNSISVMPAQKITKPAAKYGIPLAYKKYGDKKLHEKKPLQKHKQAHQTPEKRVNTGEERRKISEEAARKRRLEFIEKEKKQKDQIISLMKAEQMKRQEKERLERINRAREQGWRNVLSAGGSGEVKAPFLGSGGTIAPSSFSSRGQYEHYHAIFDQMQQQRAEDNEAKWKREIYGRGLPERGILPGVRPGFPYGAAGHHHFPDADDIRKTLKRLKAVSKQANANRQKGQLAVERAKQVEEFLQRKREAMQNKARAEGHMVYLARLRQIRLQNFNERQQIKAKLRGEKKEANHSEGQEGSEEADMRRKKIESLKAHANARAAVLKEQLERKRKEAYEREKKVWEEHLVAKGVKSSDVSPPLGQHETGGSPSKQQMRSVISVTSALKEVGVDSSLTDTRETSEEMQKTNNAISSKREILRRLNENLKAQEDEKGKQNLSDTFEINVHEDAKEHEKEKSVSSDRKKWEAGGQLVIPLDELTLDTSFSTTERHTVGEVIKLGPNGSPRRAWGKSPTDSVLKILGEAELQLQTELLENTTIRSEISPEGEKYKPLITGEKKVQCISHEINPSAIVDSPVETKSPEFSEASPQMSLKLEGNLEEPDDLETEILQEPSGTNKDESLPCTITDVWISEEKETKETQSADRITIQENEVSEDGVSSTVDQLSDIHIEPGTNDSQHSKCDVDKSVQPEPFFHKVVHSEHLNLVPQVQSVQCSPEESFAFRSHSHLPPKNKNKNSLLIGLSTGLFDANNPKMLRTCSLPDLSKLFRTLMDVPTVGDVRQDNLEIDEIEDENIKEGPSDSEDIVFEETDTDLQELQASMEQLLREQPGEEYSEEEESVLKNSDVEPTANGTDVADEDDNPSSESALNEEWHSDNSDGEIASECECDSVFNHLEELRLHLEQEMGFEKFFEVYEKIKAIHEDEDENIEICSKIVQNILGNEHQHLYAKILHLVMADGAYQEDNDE
The conditions noted are these: at 0.1 µM.

Test [3] deals with T2, Serine/threonine-protein kinase Nek1 (Homo sapiens). The conditions noted are these: at 1 µM.
Test [4] addresses T3, Serine/threonine-protein kinase Nek2 (Homo sapiens) (UniProt P51955).
T3 sequence (whole entry): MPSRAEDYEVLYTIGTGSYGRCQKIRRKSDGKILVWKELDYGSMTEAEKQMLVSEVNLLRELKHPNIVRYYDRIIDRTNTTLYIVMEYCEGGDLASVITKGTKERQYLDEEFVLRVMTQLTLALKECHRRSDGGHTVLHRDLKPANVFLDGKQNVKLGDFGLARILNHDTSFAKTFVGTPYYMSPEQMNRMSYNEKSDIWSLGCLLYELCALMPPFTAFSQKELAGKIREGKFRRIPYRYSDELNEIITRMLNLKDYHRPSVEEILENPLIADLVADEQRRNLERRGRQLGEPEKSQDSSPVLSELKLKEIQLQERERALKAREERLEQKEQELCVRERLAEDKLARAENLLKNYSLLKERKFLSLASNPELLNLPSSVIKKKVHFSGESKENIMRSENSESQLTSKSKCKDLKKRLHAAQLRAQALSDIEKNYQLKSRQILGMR
The note with it: at 0.1 µM.

For test [5], the target named is T3, Serine/threonine-protein kinase Nek2 (Homo sapiens). The note with it: at 1 µM.
For test [6], the target named is Serine/threonine-protein kinase Nek6 (Homo sapiens) (UniProt Q9HC98). The conditions noted are these: at 0.1 µM.
Serine/threonine-protein kinase Nek6 (Homo sapiens), sequence (Q9HC98 whole entry): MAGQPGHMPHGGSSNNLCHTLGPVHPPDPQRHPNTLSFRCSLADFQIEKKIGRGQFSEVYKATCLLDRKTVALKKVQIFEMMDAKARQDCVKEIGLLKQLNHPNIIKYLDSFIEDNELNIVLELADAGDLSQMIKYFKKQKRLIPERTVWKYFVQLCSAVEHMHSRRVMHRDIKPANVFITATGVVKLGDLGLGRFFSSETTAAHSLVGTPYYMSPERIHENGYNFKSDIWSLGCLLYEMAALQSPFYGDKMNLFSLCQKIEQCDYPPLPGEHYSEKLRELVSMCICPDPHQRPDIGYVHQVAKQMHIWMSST
Test [7] shares this target. The conditions noted are these: at 1 µM.
Test [8] addresses Serine/threonine-protein kinase Nek7 (Homo sapiens) (UniProt Q8TDX7). The conditions noted are these: at 0.1 µM.
Test [9] has the same target. The conditions noted are these: at 1 µM.
For test [10], the target named is T4, Serine/threonine-protein kinase Nek9 (Homo sapiens) (UniProt Q8TD19).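 Also: reported value is the mean percent inhibition of NEK9.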
T4 sequence (whole entry): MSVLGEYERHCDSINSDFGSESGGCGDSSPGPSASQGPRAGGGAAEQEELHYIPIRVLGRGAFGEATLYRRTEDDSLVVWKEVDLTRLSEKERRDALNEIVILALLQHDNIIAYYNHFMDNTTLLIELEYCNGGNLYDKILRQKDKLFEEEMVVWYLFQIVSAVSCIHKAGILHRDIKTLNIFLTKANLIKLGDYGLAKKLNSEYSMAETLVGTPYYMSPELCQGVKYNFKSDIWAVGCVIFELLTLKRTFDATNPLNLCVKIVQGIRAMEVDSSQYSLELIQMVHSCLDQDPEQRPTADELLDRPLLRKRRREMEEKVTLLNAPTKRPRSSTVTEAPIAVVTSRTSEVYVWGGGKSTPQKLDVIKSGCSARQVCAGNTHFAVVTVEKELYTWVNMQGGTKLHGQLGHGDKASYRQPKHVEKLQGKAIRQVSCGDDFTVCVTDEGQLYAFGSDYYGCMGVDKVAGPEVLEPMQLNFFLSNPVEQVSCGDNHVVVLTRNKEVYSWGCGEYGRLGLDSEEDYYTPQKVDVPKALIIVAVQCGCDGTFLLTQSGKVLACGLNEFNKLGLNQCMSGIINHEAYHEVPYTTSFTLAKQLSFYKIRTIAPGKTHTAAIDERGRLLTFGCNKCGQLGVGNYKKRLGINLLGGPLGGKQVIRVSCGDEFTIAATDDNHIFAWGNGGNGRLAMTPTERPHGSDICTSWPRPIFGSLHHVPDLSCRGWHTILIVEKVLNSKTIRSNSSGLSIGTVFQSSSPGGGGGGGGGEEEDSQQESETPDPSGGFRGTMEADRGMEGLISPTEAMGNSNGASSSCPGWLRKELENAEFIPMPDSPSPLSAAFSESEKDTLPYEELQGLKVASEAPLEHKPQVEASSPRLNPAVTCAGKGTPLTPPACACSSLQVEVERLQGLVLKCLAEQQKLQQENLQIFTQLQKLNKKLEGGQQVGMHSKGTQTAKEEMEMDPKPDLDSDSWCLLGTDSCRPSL
The note with it: at 0.1 µM.

Serine/threonine-protein kinase Nek7 (Homo sapiens), sequence (Q8TDX7 whole entry, looked up): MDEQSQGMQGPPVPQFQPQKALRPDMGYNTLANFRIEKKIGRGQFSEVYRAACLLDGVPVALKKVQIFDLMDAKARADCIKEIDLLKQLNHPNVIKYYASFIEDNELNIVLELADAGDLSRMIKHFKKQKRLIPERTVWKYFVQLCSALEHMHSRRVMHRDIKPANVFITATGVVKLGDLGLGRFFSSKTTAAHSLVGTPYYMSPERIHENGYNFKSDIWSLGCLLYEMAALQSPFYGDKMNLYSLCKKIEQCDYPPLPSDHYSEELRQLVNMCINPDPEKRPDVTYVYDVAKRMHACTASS

In general, inhibition refers to the relative decrease from the control value, in per cent. Consider `CCn1c(-c2nonc2N)nc2c(C#CC(C)(C)O)nc(OC[C@H](N)c3ccccc3)cc21`, for which the inhibition is 37.9% in test [1]; 2.39% in test [2]; 2.81% in test [3]; 2.31% in test [4]; 4.1% in test [5]; -0.95% in test [6]. Besides, the inhibition was 1.56% in test [7], 1.87% in test [8], 3.72% in test [9] and 6.95% in [10].

On to `COc1cc(/C=N/Nc2ncnc3[nH]ncc23)ccc1O`, for which the inhibition in test [1] stood at 96.3%; in [2], 3.25%; in [3] it was 12%; in test [4] it was 3.52%; in test [5] it was 4.62%; in test [6], 4.45%. Also, the inhibition in test [7] is 5.85%; in [8], 4.07%; in test [9], 5.51%; in test [10], 0.45%.

Regarding `CNC(=O)c1cncc(/C=C/c2ccccc2Cl)c1`, the inhibition is 2.69% in [1]; -0.35% in [2]; 1.83% in test [3]; -0.6% in test [4]; -0.78% in [5]; 1.4% in [6]. The inhibition is 5.65% in [7], -1.23% in test [8], -1.28% in [9] and 1.21% in test [10].

In the case of `N#Cc1c(NC(=O)CN2CCOCC2)sc2c1CCCC2`, the inhibition is 92% in [1]; 2.42% in [2]; 6.07% in [3]; 4.61% in test [4]; 4.37% in [5]; 3.33% in [6]. Besides, the inhibition came to 5.18% in test [7], 2.96% in test [8], 3.61% in [9] and 6.26% in test [10].

On to `NS(=O)(=O)c1ccc(Nc2ncc(-c3ccccc3)o2)cc1`, for which the inhibition in test [1] turned out to be 5.67%; in test [2] it was 2.41%; in test [3] it was 5.75%; in test [4], 4.32%; in test [5] it was 4.17%; in test [6], 2.71%. Further, the inhibition came to 1.65% in test [7], 2.06% in test [8], 2.65% in test [9] and 3.91% in [10].

In the case of `O=C(Nc1n[nH]c2cc(-c3ccc(F)cc3)ccc12)C1CC1`, the inhibition is 3.59% in test [1]; 2.65% in test [2]; 1.94% in test [3]; 4.38% in [4]; 4.67% in test [5]; 0.6% in [6]. Besides, the inhibition worked out at 2.6% in test [7], 5.51% in [8], 3% in test [9] and 8.59% in [10].

As for `CCNC(=O)O[C@H]1CN[C@H](C#Cc2cc3ncnc(Nc4ccc(OCc5cccc(F)c5)c(Cl)c4)c3s2)C1`, the inhibition in [1] turned out to be 2.76%; in [2], 1.8%; in test [3], 2.36%; in test [4] it was 3.33%; in [5], 6.2%; in test [6] it was 3.89%. Moreover, the inhibition was determined as 0.56% in test [7], 3.85% in test [8], 3.51% in test [9] and 12% in test [10].

`COc1ccc(-c2nn3ncccc3c2-c2ccnc(Nc3ccc4c(c3)OCCO4)n2)cc1`: the inhibition was -0.27% in test [1]; 0.11% in [2]; 2.9% in [3]; -0.55% in test [4]; 3.9% in [5]; -0.41% in test [6]. The inhibition in test [7] stood at 0.26%; in test [8], 2.18%; in [9], 1.38%; in test [10] it was 6.4%.

In the case of `COc1ccc(-c2oc3ncnc(N)c3c2-c2ccc(NC(=O)Nc3cc(C(F)(F)F)ccc3F)cc2)cc1`, the inhibition in [1] came out at 9.69%; in test [2] it was 5.73%; in test [3] it was 16.9%; in test [4] it was 5.08%; in test [5], 7.47%; in test [6] it was 2.43%. For the same molecule, the inhibition was 3.73% in test [7], 3.58% in [8], -1.9% in [9] and 6.04% in [10].

For the origin of these results see ChEMBL document CHEMBL1961873, “Compounds: GSK PKIS; Assays: Nanosyn kinase panel” (2012).
